Results on 29 molecules are retold here after the supplement of paper PMC12632987.

In all, about 1,800 sequences were measured (“median log2 fold change of GCK-ALFA target abundance (FLAG IP / Myc IP barcode read proportion)”: median about 0.14, lowest 2% from about -0.84 on). Many of the other results were omitted from the sample, so the lowest values are more common in it than they were.

First the molecules themselves.
T1: TRAF2, Q12933
T1 chain: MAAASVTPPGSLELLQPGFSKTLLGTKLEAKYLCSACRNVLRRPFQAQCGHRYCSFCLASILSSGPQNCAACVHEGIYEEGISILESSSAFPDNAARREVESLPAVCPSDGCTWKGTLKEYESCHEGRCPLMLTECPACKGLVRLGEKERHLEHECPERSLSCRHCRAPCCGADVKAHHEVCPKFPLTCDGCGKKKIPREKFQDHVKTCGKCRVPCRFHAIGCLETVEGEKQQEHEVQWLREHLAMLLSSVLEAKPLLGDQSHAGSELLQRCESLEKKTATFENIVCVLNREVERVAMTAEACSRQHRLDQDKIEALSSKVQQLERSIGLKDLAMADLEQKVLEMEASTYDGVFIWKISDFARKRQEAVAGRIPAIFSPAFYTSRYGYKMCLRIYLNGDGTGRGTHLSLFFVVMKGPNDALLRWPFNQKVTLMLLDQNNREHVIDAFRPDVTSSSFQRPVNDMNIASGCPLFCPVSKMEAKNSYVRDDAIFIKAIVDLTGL

B1: traf2_out_14_149_1260 (protein)
chain: SATEERRRALREALELFERAAELLAAAIAAGSNDLDVEELRRLLEEAREILSKQGFVLGSLLAIEELLEEAEELTEEDLRRLLELAERAAESLEVLAEML
B2: traf2_out_17_178_1741 (protein)
chain: SKEEILKEISKLADEMIDVSREAAEKLTELAEKEGILTPELRERLDLVARTSNLYAFEEVANELIELSKNKEEIQKLLDETTKKLRELRKKIQEAVEKLK
B3: traf2_out_13_95_1214 (protein)
chain: SAEANAELREVAREYTDRAEAVIDALAAALAPDPEVQPDMDAIRAAFRRNGVRQAIALIRAAAARHPEHKADFDAAAAELEAIRREAGRRFAEILKRDEE
B4: traf2_out_9_108_2593 (protein)
chain: MTKEEILEEKFKKVEELVKEFIEEVDLTEEQKEELEEAIKNAKELYEKGLKETAIILLAIDLARVASKVGEEAVKELLEKLKKIDERAYSAAERMVKLLK
B5: traf2_out_17_162_1623 (protein)
chain: SPEEEELKRYEEELKELEKEKKELEKKAEKIDELSKEELTDLLVEASEARRRARELAERIERKREELNDPRLEELLKRAEEIAEEFQRIANKFYKKLEEK
B6: traf2_out_1_33_1031 (protein)
chain: SAEIERKSMALLRRTTGEMYRLLRETEEKMEKLLEEGKPAEEIEKLAEETRKKIKEIADKAIAELKALGDDLTADILESEKTDILKRLDEIKKEILAKLK
B7: traf2_out_20_38_2038 (protein)
chain: SEEEEEEERLERLVEVANAALDRYEARIAALQAEGKSVAEIAEWAKEEIRRILGEAGLEEEAEELIAQVRTVENRPDALRLIARILARAEALAYQKELQK
B8: traf2_out_11_131_661 (protein)
chain: MDAVAMAKSVAARVDERLALAKTLSPEERTRLARQALDSIEALAEYLTSHVSEMSKEDVEEAVKILRASAKKVLAADPSVAEDVKEVEKALKKLLEAAKA
B9: traf2_out_20_38_2029 (protein)
chain: SEEEEEERRLEELIKVANDSYDKYTKKFEKLVAEGKTVEEIAELAKKEVKEKLTAAGLEEEAKELIEDIDRALSSPNALRLIVRILARADALVHQKKINE
B10: traf2_out_3_89_2291 (protein)
chain: SMEKEKKIKEAKERAERYVKGFEKNARRVAKEMLEEGHSLETLRGVLEAARTAIVETFGETLKEEGIDKETRDKILEELKKKLDEIVEEVVEEAKKRREE
B11: traf2_out_11_169_862 (protein)
chain: KEEEFNRKLIDFALEVEDEAKKKLKEFALKLAKEAGLDVAEVEAIFEKHKNSSLSAIASALIEYFRSKGKEEEAEKILKKHDELKEEINKKVSEKIKELK
B12: traf2_out_16_177_1458 (protein)
chain: ELDRVMDRLVILSLIRRAALEIVRSNSPEAERYLAEARAEAEAAGDEEGLARIARIEELAAQNTPEARAELRALAAEAQREAQRLANEAERLIRERAAAE
B13: traf2_out_20_38_2035 (protein)
chain: SEEEEEEEKLEEIIEVANEAYDEYMAWIAERKAAGKTVEEIAEEAKEEVKELLSKVGLEEEAEILIEDIDRALSSPDAERLIARTLARAVALVKQKELNK
B14: traf2_out_20_38_2034 (protein)
chain: SMEEEEEEKLEEIIEVANEALDKYEAEIAKWKAEGKTVEEIAEEAKKKVKELLSKVGLEEEAKILIEEIDLALSSPDAERLIARTLARAEALVKQKELNE
B15: traf2_out_1_71_1752 (protein)
chain: SPEAEKAEKALEDMAKSIAEGMKTEEALERYLEAFRNHIKRVKALAKANKDDEAVKAGSIADLNLEAELLEKIAKYVDEESKKKLEELAKEAKKAAEEIK
B16: traf2_out_13_95_1034 (protein)
chain: SRELAEKIMEIADEAEEKILKLLEEKSKELADDPEMVKVLEEARRLALTRGVNEAIHLLREASERFPEYKEELDKLIEEIEKIREEAGKKVAELIKEEEE
B17: traf2_out_20_38_2036 (protein)
chain: SMEEEEEEKLEEIIRVANEAYDAYEAEIAALKAAGKTVEEIAAIAKERVRELLSKVGLEEEAEILVEDIDLALSSPEAERLIARILARAEAKVKQKELNE
B18: traf2_out_20_38_2022 (protein)
chain: SEEEEEKKKLEELVKVANEAYDEYTARFAEWKAAGKTVEEIAEEVKERIRELLTAAGLEEEAEILIEEVDLALKSPEAERLLVRTLARAVALVHQKELQK
B19: traf2_out_13_95_1078 (protein)
chain: SAEANKKIMEIADEMLEKSLKILKELSKKVADNPEMKAAVEEAIHLAETQGINAAIHLLEKLSEANPEYKELLDEAIKKLKEIKEEAGKKVAEILKEEKE
B20: traf2_out_11_155_677 (protein)
chain: EKKREINNALVDEMAAIDDATRAALDAIVDAAAAAHPEHAAALRAARDATRPYPGSSRGRALAALFRELGLEDYAAQVEALLAAAQKEKNAALKAHEAKL
B21: traf2_out_20_3_2096 (protein)
chain: EELKKELEKALEEAEKLIKEAIKLADEETAKKLKELLKKLKEAKELPLDDQLVELSEVRRELLELAEKAKKEGKEELAKILEEAADKINRAMNLAYKIIE
B22: traf2_out_17_178_1700 (protein)
chain: SKEEIRKKISELTDELIDHADRYGTALLARLRAEGVLSPEELAALDAALASGSNRTLLATAEELIPRSAASPETRALLAEWRAETREIAKKIAEAYEKYE
B23: traf2_out_18_167_1855 (protein)
chain: EEELKKKLEEATDELVKLSEVKRLARTALQLLETDPAAFPAAKAALIAALRAHGELAHLADRLEAAPPEEQPAVLEEIVEEAQRLANEKYKEIEELRKKL
B24: traf2_out_5_63_2338 (protein)
chain: SEREELTALAREADRAVRAILEALKAGKREEARKLVEEVAKDPELLRTAIGIARAELKYYSLQPEKKEEEKIAKELLKLLEEAAKRREEEERREREEALA
B25: traf2_out_17_178_1715 (protein)
chain: TKEAARAEISAATDEMIDLAEAAAARLLAIAEAEGSLSPEELAELRRARRLGSARTTRALMRRAIPRSPSAAEVQALLDDFEKRYAELSKKIAEALKKYE
B26: traf2_out_15_180_1332 (protein)
chain: MTEEELEKRIELVAEVADEADERVREELAAAGVTSPEHLALARSGVRAVITHVFAGWEEEAEEVEEIVAARLPEELRPLFRRLVEEARRRAEEALERLKK
B27: traf2_out_6_3_2518 (protein)
chain: MEESIRRDAAKVLENMGITTAEQLLRLVKANVNAVKKLVSRKDVDRADLAGAESVLNLTRAMVEVAAETLPDLTEEQKAEMLALIEEARELVEKKRKELE
B28: traf2_out_6_3_2519 (protein)
chain: MEESLREDARTVLKNMGITTAEQLLRLVKAEVNAVKKLVSRKDVDRADLAGAESVLALTRAMVEVAAEELPDLTEEQKAEMLELIEEAEKLVEEKRKELE
B29: traf2_out_6_3_2529 (protein)
chain: SEEKLREDARTILENMGITTAEQLLRLVKAEVNAVKQLVSRPDVDRADLAGARSVLALTRAMVEVAAETLPSLTPEQAEEALALIDETEKLVEKREKELE

This assay concerns the target T1, TRAF2, Q12933. Put plainly: median log2 fold change of GCK-ALFA target abundance (FLAG IP / Myc IP barcode read proportion) (log2 ratio); each designed protein is fused to an ALFA-tag nanobody in HEK293 cells to bring the named protein to FLAG-tagged glucokinase (GCK); Myc marks an untargeted standard; higher = target protein stabilised (more abundant). The following applies: target protein: 3xFLAG-MCP-GCK-ALFA reporter; HEK293 landing pad (RPLP). The method, boiled down:
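An ALFA-nanobody-fused binder library was recombined into HEK293 landing-pad cells and induced with 2 μg mL^−1 doxycycline. Cells were transfected with a plasmid expressing a FLAG-tagged target and a Myc-tagged standard. After 48 h, lysates underwent anti-FLAG and anti-Myc immunoprecipitation, and circular RNA barcodes were reverse transcribed, amplified and sequenced. Target abundance is the per-binder median log2 ratio of FLAG to Myc barcode read proportions. Barcodes needed ≥10^−7 proportion in both replicates, binders ≥3 barcodes per replicate, and a 10^−6 pseudocount was added; the two replicates were pooled.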
In the case of B1, the “median log2 fold change” value is 0.0539.

As to B2, the “median log2 fold change” value is -0.0674. On to B3, for which the “median log2 fold change” value was -0.892. With B4, the “median log2 fold change” value was -0.0117. In the case of B5, the “median log2 fold change” value was found to be 0.4. As for B6, the figure is 0.233; as for B7, -1.39. For the molecule B8, the “median log2 fold change” value is 0.0951. As to B9, the “median log2 fold change” value is -1.3. B10: the “median log2 fold change” value was -0.996. Consider B11, for which the “median log2 fold change” value is 0.0801. Consider B12, for which the “median log2 fold change” value was -0.327.

Consider B13, for which the “median log2 fold change” value was -1.16.

In the case of B14, the “median log2 fold change” value is -0.126.

B15: the “median log2 fold change” value is -0.948.

As for B16, the “median log2 fold change” value is -0.375. Consider B17, for which the “median log2 fold change” value was -1.27. As for B18, the figure is -0.885. For the molecule B19, the “median log2 fold change” value turned out to be 0.00315. As for B20, the “median log2 fold change” value is -0.00384. Consider B21, for which the “median log2 fold change” value was determined as 0.177. Take B22: the “median log2 fold change” value was 0.0128. For B23, the “median log2 fold change” value was found to be 0.405. As for B24, the figure is 0.165; as for B25, -0.171. In the case of B26, the “median log2 fold change” value was -0.0893. In the case of B27, the “median log2 fold change” value is -0.905. In the case of B28, the “median log2 fold change” value is -0.45. In the case of B29, the “median log2 fold change” value was -0.16.
